# Experimental data reported in PubChem BioAssay AID1347426 (Functional Genomics Laboratory (NCATS/FGL), 2020).
# Among all 31,000 sequences or so, about 1,400 (4.5%) were called active. Shown is part of a subset that was picked to be rich in actives. Unmarked numbers belong to inactive results.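 The calls were made as follows: active = median seed-adjusted z-score above 1 or below -1; inactive = the rest.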
# Assay: Novel Modifiers of Survival Motor Neuron (SMN) Protein: Gene Identification via Genome-wide siRNA Screen
# Details: HEK293T SMN2-luciferase reporter, siRNA knockdown, 72 h; actives lie on both sides
# Description: Spinal muscular atrophy (SMA) is the most common neuromuscular autosomal recessive disorder and one of the leading genetic causes of infant death. SMA results from mutations inducing loss of function or deletion in the survival of motor neuron-1 gene (SMN1), leading to deficiency of the survival motor neuron (SMN) protein. Although a second nearly identical gene, SMN2, is retained in humans, its expression primarily produces an aberrantly spliced isoform that is largely unstable and quickly degraded. We performed a genome-wide RNAi screen using a cell-based reporter assay to identify genes and pathways that modulate SMN protein stability. The screen identified over 200 genes that led to the greatest increase or decrease in luciferase expression.
# Using HEK293T cells stably expressing a luciferase reporter that combines the promoter and splicing based cassettes in tandem with the major portion of the native SMN2 cDNA with luciferase, we performed a genome-wide RNAi screen to identify modulators of SMN protein levels. Luciferase is expressed when full-length SMN protein is generated with luminescence signal proportional to SMN protein levels. Our luciferase-based reporter assay was used to screen Ambion Silencer Select Human Druggable Genome siRNA library (10418 genes, 3 unique siRNAs per gene) using lipid-based reverse transfection.
# Briefly, 1 pmol of each siRNA was spotted to a well of a 384-well plate (Corning, Corning, NY) and 20 microL of serum-free DMEM containing […] of Lipofectamine RNAiMax (Life Technologies, Carlsbad, CA) was then added to each well. Transfected cells were maintained at 37 degrees C in 5% CO2 for 72 hours, 20 microL of ONE-Glo Reagent (Promega) was added to wells for luciferase quantification. Raw luminescence reads were normalized to Ambion(R) Silencer(R) Negative Control #2 siRNA, then log10 transformed. A robust statistical measure of median absolute deviation (MAD) to standardize siRNA activities from each screen. Common Seed Analysis was used to help prioritize clean hits as opposed to those appearing to arise from seed based off-target effects. Candidate modulators were defined as the genes having a MAD score greater than 1.0 or less than -1.0.
row,Sequence,median seed-adjusted z-score
1,CAUACGGACUGUACCUUUATT against PSMC5,-1.06 (active)
2,GGAGUUCAUCAAUAUGAAUTT against MLF1,0.258
3,GCAGGAGCUGUAUUUGAUGTT against NUDT6,0.281
4,GGGAGACCUCGAUCGUGAATT against RASA4,-1.11 (active)
5,GAUCCAUACUUGGAUGAUATT against PAIP1,-0.0178
6,UCAUAAACUUGGAUAAGCATT against NRIP3,-0.699
7,CGAUGAACGAGUACAUUGATT against GRIA2,-1.02 (active)
8,CCAUGCUGGAGAUCAAGAATT against PRKAG3,-1.03 (active)
9,GGAAGAUCAUAGAAGUUGATT against SLC1A1,0.0967
10,GAAGGGUUAUCGUCGGGAATT against SLC6A6,0.0448
11,GGAAAGAGAUCUACCGCAATT against MYST1,0
12,GCCUAGAGGAUACCCAAAATT against NPVF,0.588
13,GUACCUUGAGAAGAAAUUUTT against ACCN1,-0.325
14,UCGUGUUCCUAGUCAUCUATT against TCIRG1,0.123
15,CCAUCAAUGCGGCUCAUGUTT against TUFM,1.07 (active)
16,CCAUUGACAAUUCAACUUATT against ST8SIA1,-0.25
17,AGACCAUCGCAGAGACAGATT against SLC31A2,0.401
18,GGAUAUUACAGCUAUUUGATT against USP10,0.182
19,GAUGAUCGCUUCAACCUGATT against DDX6,1.12 (active)
20,UGAUCGCCUUGGUGAUUCATT against FOXH1,0
21,CAAGAAUCUUAAGAUAGAATT against CD4,-0.566
22,UCAAGGCCCUGUGCGCUAATT against PPP4C,1.15 (active)
23,GGCCCGAGCUGAUUGACUATT against ACTN1,0
24,GGUUGGUCUCCUCUUCAUATT against PSMD10,0.265

row,Sequence,median seed-adjusted z-score
1,AGACCAUCCCUAACGGAUATT against PRELP,-0.0579
2,GCCUGCAAGUGAAGCGGAATT against PRMT1,-0.596
3,CUAAGAGACUAAAUGCAAATT against SUCLG2,-0.619
4,GCAUCGAGAUCCACGAAGATT against PITPNM3,-0.0378
5,CAAUUACGAAUAGAAUUGATT against WEE1,-4.05 (active)
6,GUAAUGUUCUUAAACGAAUTT against PPP2R5C,1.14 (active)
7,GAAGGACUCUGCAUAUGAUTT against SLC2A14,-1.09 (active)
8,GGACAGUCUUCUGUAUGCATT against RBM39,-1.82 (active)
9,GAAGGAUCUCAAACUCGAATT against NECAB1,0.0268
10,CCAUCAACAUCGCAGAUGATT against ABHD11,-0.189
11,GCAAUUACAGGCUAGUGAATT against AKAP9,-1.22 (active)
12,CGGCGGAGUUUAUAGAUAATT against BCKDHA,-0.299
13,GGAGUUGAUUUUAUGAUUATT against RAB30,0.395
14,AUGUUUCAAUAGAUCCAGATT against LIMD2,0.418
15,GAGUGAUUCUAGCCUCUAATT against SEC61A1,0.312
16,ACAUGAUCAUCAGUGUGAATT against FABP4,0.227
17,GCAGAUGGUUAUAAGCACATT against GLA,-0.494
18,GAUUGCAUAUUACAAACGATT against GIN1,-0.0585
19,CCGGAGAAGUUCAACAGCATT against DGKA,-1.36 (active)
20,CGGUUGUUAUGACAAUGGATT against FN1,-0.312
21,GCAGUUUCUUAACCACGUUTT against IFI16,-0.0178
22,GGCGAAGAGGGAUCAAGUATT against ZNF24,0.388
23,GGAUAUGCCUUAGAUUACATT against PRTFDC1,0.493
24,CCAUGGAUAUGGAAACCCATT against ALPK3,0.365

row,Sequence,median seed-adjusted z-score
1,AGACCCAGCUAGAUUCUGATT against GPR152,-0.9
2,GGCUACAACGUGACCAAGATT against FZD4,0.0695
3,GCAAACCGGUUAAUCAAGATT against GGA2,-0.142
4,CCAUUGUUCCAGACUUCUUTT against CMBL,0
5,CCUCAACUCUAAAUACUCATT against ZNF716,0
6,ACAACAUGAAGGUCCUCUATT against THY1,-1.1 (active)
7,GCAAAGGCCUUGUACGUCATT against USP10,0.182
8,GGAUUUGAGGGAAAACGCATT against FMO2,-0.265
9,GAAUGACCCUGUACCCUAUTT against TAF2,-0.243
10,CACUUACCAAGGAUACCAATT against PHC2,0.177
11,GCUUGUAGCUCUUAAGGUUTT against PPP2CA,0.731
12,GCUUUAGAAUACAUACCAATT against IFIT2,-0.0205
13,CGGUCCAAAUUGAAAGCGATT against STX1B,0.229
14,GCAAGGCUUUUGACGUAGATT against MAP3K6,0
15,GCGCAAUAAUGAACGGCAATT against GALNT14,0
16,GUUUGUGACUGUAACCAUUTT against CTBP1,0.105
17,GGAUGAUAAUGCUAAUCCATT against PPP1R3A,-0.241
18,GGGUUCCAGUAACCAGUGATT against RPP21,-1.09 (active)
19,UAAUAAAGCGGAUUCUAGATT against THAP7,-0.0317
20,GCAAUUUCUUGUUUCGUUATT against SLC9A6,-0.0831
21,UGGUCCGACUGGUACGACATT against TAC1,0.0499
22,GCAUACGCAGGAUCCUGGATT against KRT34,0.124
